In PubChem BioAssay (NCATS):
Records with an inconclusive call do not appear. Active and inactive are the calls of the source. Calls come from the whole dose curve; as a rule, active = well fitted inhibition curve with a large enough effect; inconclusive = small, poorly fitted or top-dose-only effect; inactive = flat fitted curve, though single readings scatter.

Columns and labels:
Assay in all cases: Cytotoxic Profiling of Annotated Libraries Using Quantitative High-Throughput Screening (AID 1296008); note: nearly all actives have a fitted effect of over 60% in size
Details in all cases: Five cell lines viability, CellTiter-Glo ATP luminescence, 48-72 h; max response: hits give low values
[1] = test system: CRL-7250
Method in brief: (§1)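 Cytotoxicity was measured as CellTiter-Glo ATP luminescence, read after 10 min at room temperature. Compound treatment of the cells lasted 48 or 72 hr at 37 degrees Celsius in a qHTS format.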

[2] = test system: HEK293
Method in brief: as §1

[3] = test system: HaCat
Method in brief: as §1

[4] = test system: KB-3-1
Method in brief: as §1

[5] = test system: NIH3T3
Method in brief: as §1

Measured: max response
% is set by controls: 0 for no effect and ±100 for the full control effect.

OC/C=C/C=C/[C@H]1Cc2cc(O)cc(O)c2O1
inactive: [1] | [2] -7.6% | [3] -12.2% | [4] 6.07% | [5] 1.57%

CC(=O)O[C@@H]1[C@@H](OC(=O)/C=C/c2ccccc2)[C@@H](OC(C)=O)[C@H](O[C@H]2[C@@H]3C=CO[C@@H](O[C@@H]4O[C@H](CO)[C@@H](O)[C@H](O)[C@H]4O)[C@@H]3[C@@]3(CO)O[C@@H]23)O[C@H]1C
inactive: [1] | [2] -5.93% | [3] -11.2% | [4] | [5] -0.931%

C=CC(C)(CC/C=C(\C)C(=O)OC)OC1OC(COC(=O)CC(C)(O)CC(=O)O)C(OC2OC(CO)C(O)C(O)C2O)C(O)C1O (stereo not given)
inactive: [1] | [2] -1.61% | [3] -0.66% | [4] | [5] 2.15%

COc1c2c(cc3c1-c1c(cc4c(c1OC)OCO4)CC(C)C(C)C3)OCO2 (stereo not given)
inactive: [1] 1.23% | [2] -21.6% | [3] -1.94% | [4] -8.19% | [5] -11.8%

COc1cccc(C(=O)N2CCN(C(=O)COc3cccc(C)c3)CC2)c1OC
inactive: [1] | [2] -16.5% | [3] -1.12% | [4] -10.9% | [5] -5.08%

COc1cc(O)cc(/C=C/c2ccc(O[C@@H]3O[C@H](CO)[C@@H](O)[C@H](O)[C@H]3O)cc2)c1
inactive: [1] -0.761% | [2] -4.02% | [3] 0.534% | [4] | [5] 4.58%

CC(C)C(C(=O)N(C)C(C)C(N)=O)N(C)C(=O)C1CCCN1C(=O)/C=C/C=C/C(O)C(C)O (stereo not given)
inactive: [1] | [2] 4.88% | [3] -10.3% | [4] 7.9% | [5] 2.29%
